Experimental findings from PubChem BioAssay (NCATS) are described below.

A short description of experiment [1]: Viability qHTS for spleen associated tyrosine kinase inhibitor (SYKi) naive MV4-11 cells (AID 1963823). Also: nearly all actives have a fitted effect of over 40% in size. The essentials: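 SYKi-naive MV4-11 AML cells, 500 per well, were exposed to library compounds for 72 hr at 37 C, 5% CO2. Viability was then read by CellTiter-Glo luminescence after 10 min at room temperature.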
On the technique in general: Quantitative high-throughput screening tests each substance at several concentrations.

Experiment [2] can be described thus: Viability qHTS for spleen associated tyrosine kinase inhibitor (SYKi) drug resistant MV4-11 cells (AID 1963824). Also: nearly all actives have a fitted effect of over 35% in size. The essentials:
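SYK-inhibitor-resistant MV4-11 AML cells were seeded at 500 per well onto compound and cultured 72 hours (37 °C, 5% CO2). CellTiter-Glo was then added, and after 10 min at room temperature, luminescence gave viability.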

Experiment [3] is described as follows: Cellular viability qHTS for adrenocortical cancer (ACC) cell line SW-13 (AID 1963989). Also: nearly all actives have a fitted effect of over 65% in size.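 As to activity (max response): cells grown in serum-free medium with ITS supplement; % is scaled to controls: 0 for no effect and ±100 for the full control effect.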 The following applies: SW-13 ACC cells viability, CellTiter-Glo, 48 h; activity (max response): hits give low values. The essentials:
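Viability was read as CellTiter-Glo luminescence after 48 h compound treatment (up to 46 uM final) of SW-13 cells grown serum-free; titration curves were fit with a four-parameter logistic model to give IC50 and efficacy.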

Experiment [4] can be described thus: Cellular viability qHTS for adrenocortical cancer (ACC) cell line NCI-H295R (AID 1963990). Also: nearly all actives have a fitted effect of over 60% in size.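 As to activity change, negative = viability loss: 0% = DMSO only wells and -100% = full killing with cytotoxic reference compound.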 A digest of the protocol: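 CellTiter-Glo ATP luminescence, read 48 h after compound addition, measured viability of NCI-H295R adrenocortical cells grown serum-free with ITS. Final concentrations spanned up to 46 uM. Data normalized to DMSO and doxorubicin, fitted for IC50 and maximal response.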

Where “and” joins values, the source holds several entries; their conditions need not be identical. Identical values can stand only once. Records with an inconclusive call do not appear. Unmarked numbers belong to inactive results. Calls of active or inactive are those of the source. Calls follow the shape of the dose curve; as a rule, active = well fitted curve in the direction sought with a large enough effect; inconclusive = small, poorly fitted or top-dose-only effect, or another doubt; inactive = no such curve, though single readings can be large; an effect the other way counts as inactive or inconclusive.
Potency is read from the fitted curve at half-maximal effect.

For `C[C@@]12C(=O)OC(=O)[C@]1(C)[C@H]1CC[C@@H]2O1`, the Potency in experiment [1] is 2.63 µM (active); in experiment [2], 2.63 µM (active); in experiment [3] it was 15.8 µM (active); in experiment [4], 3.98 µM (active).

As for `NC(=O)c1nc(F)c[nH]c1=O`, the Potency result in experiment [1], in experiment [2] and in experiment [4] was “inactive” throughout. The activity (max response) in experiment [3] is 0.237%.

Take `CC(C)(C)c1nnc(NS(=O)(=O)c2ccc(N)cc2)s1`: the Potency entry in experiment [1], in experiment [2] and in experiment [4] was “inactive” each time. Besides, in experiment [3], the activity (max response) was -5.75%.

As to `CNC(=O)[C@H]1O[C@@H](n2cnc3c(NCc4cccc(I)c4)nc(Cl)nc32)[C@H](O)[C@@H]1O`, the Potency was 14.8 µM (active) in experiment [1] and 8.33 µM (active) in experiment [2]. Further, in experiment [3], the activity (max response) is 2.68%. Also, the Potency result in experiment [4] was “inactive”.

As to `Brc1c(NC2=NCCN2)ccc2nccnc12`, the Potency entry in experiment [1], in experiment [2] and in experiment [4] was “inactive” throughout. For the same compound, in experiment [3], the activity (max response) is -5.06%.

Consider `CN1CCCN(C(=O)c2cccc(-c3ccc(/C=C4/C(=O)Nc5ccc(Cl)cc54)o3)c2)CC1`, for which the Potency in experiment [1] is 0.417 µM (active); in experiment [2] it was 0.662 µM (active); in experiment [3], 25.1 µM (active); in experiment [4] it was 4.47 µM (active).

Take `c1ccc(Cn2c(-c3ccc(OCC(C4CCNCC4)n4c(-c5ccccc5)nc5ccccc54)cc3)nc3ccccc32)cc1` (centres undefined): the Potency is 5.25 µM (active) in experiment [1], 7.42 µM (active) in experiment [2], 25.1 µM (active) in experiment [3] and 7.08 µM (active) in experiment [4].

Take `C[C@@H]1CC(=O)Nc2cccc(-c3cnn(C(C)(C)C)c3)c2N1`: the results for the Potency in experiment [1] and in experiment [2] were 14.8 µM (active) and 11.8 µM (active), respectively. Moreover, the activity (max response) in experiment [3] was 2.32%. For the same compound, the Potency entry in experiment [4] was “inactive”.

As for `CN(C)CCOc1ccccc1Cc1ccccc1`, the Potency entry in experiment [1], in experiment [2] and in experiment [4] was “inactive” in each case. Also, in experiment [3], the activity (max response) was 9.36%.

As to `COc1cc2c(cc1OC)CN(CCc1ccc(-n3nnc(-c4cc(OC)c(OC)cc4NC(=O)c4cc(=O)c5ccccc5o4)n3)cc1)CC2`, in experiment [1], the viability (% of control) is 79.1% [at 0.588 µM]. Moreover, in experiment [2], the viability, % of control was 98% [at 0.588 µM]. Moreover, the activity (max response) in experiment [3] was -2.39%. Moreover, in experiment [4], the activity change, negative = viability loss is -5.76% [at 0.587 µM].

For `NCC1CCN(c2nccc(-c3ccc4ccccc4c3)n2)CC1`, the Potency in experiment [1] was 1.16 µM (active); in experiment [2], 1.16 µM (active); in experiment [3] it was 22.4 µM (active); in experiment [4] it was 10 µM (active).

For `CCCCCCCCCCCCCCCCOCCCOP(=O)(O)COC(CO)Cn1ccc(N)nc1=O` (centres undefined), the Potency was 2.59 µM (active) in experiment [1] and 3.26 µM (active) in experiment [2]. In addition, in experiment [3], the activity (max response) was -4.49%. For the same compound, the Potency entry in experiment [4] was “inactive”.

For the compound `CC(=NNC(=O)c1cccc(S(=O)(=O)N2CCOCC2)c1)c1cc(Cl)ccc1O`, the Potency is 0.742 µM (active) in experiment [1], 0.742 µM (active) in experiment [2], 3.55 µM (active) in experiment [3] and 4.47 µM (active) in experiment [4].

On to `C#Cc1ccc(-c2ccccc2F)cc1`, for which the Potency entry in experiment [1], in experiment [2] and in experiment [4] was “inactive” each time. The activity (max response) in experiment [3] is -5.81%.

With `O=C1NC(=O)/C(=C/c2ccc3nccc(-c4ccncc4)c3c2)S1`, the Potency is 461 nM (active) and 372 nM (active) in experiment [1]; 820 nM (active) and 525 nM (active) in experiment [2]; 1 µM (active) in experiment [3]; 0.631 µM (active) in experiment [4].

On to `O=C(CCl)Nc1cccc(NC2=NS(=O)(=O)c3ccccc32)c1`, for which the Potency in experiment [1] is 2.63 µM (active); in experiment [2], 2.63 µM (active); in experiment [3] it was 8.91 µM (active); in experiment [4] it was 3.16 µM (active).

Turning to `COc1ccc2cc1Oc1cc3c(cc1OC)CC[N+](C)(C)[C@H]3Cc1ccc(cc1)Oc1c(OC)c(OC)cc3c1[C@@H](C2)[N+](C)(C)CC3`, the Potency entry in experiment [1], in experiment [2] and in experiment [4] was “inactive” in each case. The activity (max response) in experiment [3] was 15.7%.

For the compound `CCN(CC)CCNC(=O)c1cc(Cl)c(N)cc1OC`, the Potency result in experiment [1], in experiment [2] and in experiment [4] was “inactive” in each case. Besides, the activity (max response) in experiment [3] was -0.158%.

As for `Cc1cnc(NS(=O)(=O)c2ccc(N)cc2)nc1`, the Potency entry in experiment [1], in experiment [2] and in experiment [4] was “inactive” each time. Moreover, the activity (max response) in experiment [3] was 9.12%.

With `CC(C)(C)c1ccc(O)c(O)c1`, the Potency was 9.69 µM (active) in experiment [1], 6.11 µM (active) in experiment [2], 10 µM (active) in experiment [3] and 8.91 µM (active) in experiment [4].

Turning to `CC(=O)c1ccc(O)c(C(N)=O)c1`, the Potency result in experiment [1], in experiment [2] and in experiment [4] was “inactive” each time. For the same compound, the activity (max response) in experiment [3] is 17.1%.

As for `CO[C@@]1(NC(=O)C(C(=O)O)c2ccc(O)cc2)C(=O)N2C(C(=O)O)=C(CSc3nnnn3C)CO[C@@H]21` (some centres undefined), the Potency result in experiment [1], in experiment [2] and in experiment [4] was “inactive” each time. Besides, the activity (max response) in experiment [3] was 13.4%.

Turning to `CN1CCN(c2ccc3nc(-c4c(N)c5c(F)cccc5[nH]c4=O)[nH]c3c2)CC1`, the Potency in experiment [1] is 0.0116 µM (active); in experiment [2], 16.4 nM (active) and 18.6 nM (active); in experiment [3], 15.8 µM (active); in experiment [4] it was 17.8 µM (active).

Turning to `C=CCc1cccc(/C=N/NC(=O)CN2CCN(Cc3ccccc3)CC2)c1O`, the Potency was 7.42 µM (active) in experiment [1], 6.61 µM (active) in experiment [2], 8.91 µM (active) in experiment [3] and 10 µM (active) in experiment [4].

With `Nc1c(NC/C=C\COc2cc(CN3CCCCC3)ccn2)c(=O)c1=O`, the Potency result in experiment [1], in experiment [2] and in experiment [4] was “inactive” throughout. Besides, in experiment [3], the activity (max response) is 4.55%.

For `C[N+]1(CC2COC(c3ccccc3)(C3CCCCC3)O2)CCCCC1` (centres undefined), the Potency in experiment [1] was 13.3 µM (active); in experiment [2], 11.9 µM (active). For the same compound, in experiment [3], the activity (max response) was -27.2%. In addition, the Potency result in experiment [4] was “inactive”.
